VP16 counter: inhibits Gal4-VP16 luciferase reporter, ROR gamma counter-screen | Potency, µM (doses to about 53.6 µM), inactives show at the top dose activity, negative = inhibition, most hits filed as inhibitors | 310,000 compounds, 3.5% hits | Drosophila S2 Gal4-VP16 UAS-luciferase, luminescence, 20 h;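 further: Gal4-VP16 expression switched on by copper sulfate through the metallothionein promoter; potency means the concentration at half of the fitted maximal effect; on the % scale 0 is the no-effect control and ±100 the full control effect; nearly all actives have a fitted effect of over 50% in size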
Integrin act MD: integrin-mediated muscular dystrophy alleviation activation | alpha7betagal myoblasts, beta-gal FDG fluorescence, 48 h | Potency, µM (highest dose often 38.3 µM), without a hit: at the top dose activation, usual class: activators | 350,000 compounds, 0.064% hits;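 further: potency means the concentration at half of the fitted maximal effect; 100% = response of the positive control SU9516; nearly all actives have a fitted effect of over 60% in size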
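Alpha7betagal+/- myoblasts (passage 13) were plated 16-24 hr, then exposed to compounds (1:260 dilution of DMSO stock) for 48 hours at 37C. After MPER lysis, β-galactosidase reporter activity was read as FDG fluorescence (ex 480/em 540) after 30 minutes.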
Giardia killer: kills Giardia lamblia | 340,000 compounds, 0.15% hits | AID 540267 | activity change, % at 7.66 µM, hits read low | Giardia lamblia trophozoite viability; in the data active means activity change below about -80%; inconclusive means between about -30% and that limit;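 further: parasites exposed to compound for two days anaerobically before the ATP read; on the % scale 0 is the no-effect control and ±100 the full control effect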
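Giardia trophozoites, 100 cells per well, were exposed to compounds for 48 hrs at 37 deg C under anaerobic conditions; viability was then read as ATP content by bioluminescence after 15-30 min at room temperature.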
ERG-DNA inh: inhibitors of human ERG Ets domain-DNA interaction | fluorescence polarization, His-ERG Ets domain / labelled DNA | Potency, µM (series often up to 76.9 µM), for the others: at the top dose FP activity, negative = inhibition, actives largely listed as inhibitors | 370,000 compounds, 0.028% hits; active means well fitted inhibition curve with a large enough effect in the polarisation, with a control signal flat; inconclusive means small, poorly fitted or top-dose-only effect, or effect the other way, or a change in a side signal; inactive means no such curve, though single readings can be large or run the other way; the % refers to the polarisation;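 further: polarization taken with two DNA probes labelled with fluorescein and Texas red; potency means the concentration at half of the fitted maximal effect; % of control where 0% means no effect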
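His-tagged ERG Ets domain (1 uM in the protein solution; 300mM KCl, 50mM Tris-HCl, 1mM EDTA, 1mM DTT, pH 7.5) received compound, then a probe mix of 5 nM fluorescein-DNA and 100nM Texas-615-DNA. Fluorescence polarization was read for both dyes.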
RORg inh: blocks mouse ROR gamma transcriptional activity | 310,000 compounds, 5.4% hits | Drosophila S2 Gal4-RORgamma UAS-luciferase reporter, 20 h | P51450 | Potency, µM (series often up to 53.6 µM), for inactives: top-dose activity change, negative = inhibition, most hits filed as inhibitors; further: potency means the concentration at half of the fitted maximal effect; on the % scale 0 is the no-effect control and ±100 the full control effect; nearly all actives have a fitted effect of over 60% in size
Target sequence (P51450 whole entry, looked up, the tested form may be a part): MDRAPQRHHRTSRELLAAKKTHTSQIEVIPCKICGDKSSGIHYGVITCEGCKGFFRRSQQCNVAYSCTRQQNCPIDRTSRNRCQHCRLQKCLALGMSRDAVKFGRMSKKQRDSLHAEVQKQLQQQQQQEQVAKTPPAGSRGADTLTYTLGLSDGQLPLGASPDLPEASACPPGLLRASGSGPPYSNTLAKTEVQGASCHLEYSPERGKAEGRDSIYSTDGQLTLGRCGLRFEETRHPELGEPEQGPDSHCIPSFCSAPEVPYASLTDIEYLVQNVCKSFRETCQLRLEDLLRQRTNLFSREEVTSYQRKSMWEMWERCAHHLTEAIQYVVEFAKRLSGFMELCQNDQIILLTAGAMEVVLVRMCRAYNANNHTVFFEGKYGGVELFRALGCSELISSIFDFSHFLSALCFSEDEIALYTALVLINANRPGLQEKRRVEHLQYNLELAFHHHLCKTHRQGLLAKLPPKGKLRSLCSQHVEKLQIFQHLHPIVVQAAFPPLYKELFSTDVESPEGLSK
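Drosophila Schneider cells stably carrying a metallothionein-driven Gal4 DBD–ROR gamma fusion and a UAS-Photinus luciferase reporter were exposed to compound for 1 hr, then induced with copper sulfate (700 uM final) for 20 hr at ambient temperature before luminescence reading.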
* marks the source's active call; other numbers are inactive results; ? = inconclusive; . = not tested or not shown; ! = repeats disagree; [ ] = another dose, or the depositor's remark. Shown is part of a subset that was picked to be rich in hits. Unless noted, the call rests on the fitted dose curve; in most records, active means well fitted curve in the direction sought with a large enough effect; inconclusive means small, poorly fitted or top-dose-only effect, or another doubt; inactive means no such curve, though single readings can be large; an effect the other way counts as inactive or inconclusive.

SMILES | VP16 counter | Integrin act MD | Giardia killer | ERG-DNA inh | RORg inh
Cc1ccc(NC(=O)c2ccc([N+](=O)[O-])o2)c(C)c1 | -5% | -56% | -90* | -7% | 24%
OCCN(CCCn1c(C(F)(F)F)nc2ccccc21)c1nc(CN2CCCCC2)cs1 | 1% | -11% | -1 | -2% | 4%
COc1ccc(S(=O)(=O)Nc2ccc(-n3cccc3)cc2)cc1 | 11µM* | 9% | 19 | 2% | 11µM*
O=[N+]([O-])c1cccc(C=NNc2ccc3ccccc3n2)c1O | . | -14% | 19 | 0% | .
CC(C)C(NC(=O)c1ccc(F)cc1)C(=O)N1CCN(c2ccccn2)CC1 (centres undefined) | . | -26% | -9 | 0% | .
O=C(O)c1ccccc1Nc1cc(Cl)c2nonc2c1[N+](=O)[O-] | . | 5% | -20 | 12% | .
COc1cc(C(O)c2nc3ccccc3s2)cc(OC)c1OC (centres undefined) | 10µM* | -1% | -4 | 11% | ?
CN(C)S(=O)(=O)c1cccc(NC(=S)Nc2cc(Cl)cc(Cl)c2)c1 | -2% | 5% | -11 | -4% | 31%
CC1=NN(c2ccc(C(=O)OC(C)C)cc2)C(=O)/C1=C\C=C\c1ccco1 | ? | -49% | 14 | 0% | 14µM*
Oc1c(C(c2ccc(Cl)cc2)N2CCCC2)cc(Cl)c2cccnc12 (centres undefined) | ? | 23% | 7 | 15% | 1.4µM*
O=C1[C@H]2[C@H]3[C@H](O)[C@H](O)C/C(=N/OC[C@@H](O)COCc4ccco4)[C@@H]3CC[C@@H]2C(=O)N1C[C@@H]1CCCO1 | 16%[10 µM] | . | . | . | 7%[10 µM]
Fc1c(CSC(=S)N2CCOCC2)cccc1CSC(=S)N1CCOCC1 | -1% | 6% | -19 | -19% | -14%
COc1cccc(Cn2cc(C)cc(NC(=O)NCc3ccccc3)c2=O)c1 | -10% | 0% | 0 | 4% | 2%[1.91 µM]
CC12CCC(C)(c3nc4ccccc4nc31)C2(C)C | 2% | -18% | -4 | 10% | -12%
Cc1ccc(O)c(/C=N/NC(=O)c2[nH]ncc2Br)c1 | 1.3µM* | 15% | 23 | 7% | 1.3µM*
CC1CC=CC2C1C(=O)N(Cc1ccccc1)C2c1ccc(/C=C/c2ccccc2)cc1F (centres undefined) | -12% | . | -29 | . | -3%
O=C(/C=C/c1ccccc1)NC(=S)Nc1ccc(N2CCOCC2)cc1 | 3.2µM* | -8% | 2 | . | 1µM*
COc1cccc(/C=N/Nc2ccc(C(=O)O)cc2)c1O | ? | -2% | 6 | -6% | 0.032µM*
C(=N\Nc1ccccn1)/c1ccc2c(c1)OCCO2 | ? | 12% | -17 | 5% | 13µM*
Cc1nnc(NCc2ccccc2)c2ccccc12 | 18% | 16% | 14 | 2% | 9%[1.91 µM]
Cc1ccc(NC(=O)c2cc3nc(-c4ccc5c(c4)OCO5)cc(C(F)(F)F)n3n2)cc1Cl | . | . | . | 2% | .
CC(C)(C)c1ccc(C(=O)c2c[nH]c(C(=O)NCc3ccco3)c2)cc1 | 13µM* | 13% | -1 | 4% | ?
C=CCNC(=O)c1ccc(OC)cc1 | -4% | -3% | -25 | 24% | -14%
Cc1ccc(C(=O)Nc2cccc(C(=O)N/N=C/c3ccc(O)cc3)c2)cc1 | ? | -21% | -21 | 3% | -17%
COC(=O)c1nnc(C(=O)NCc2ccccc2)c2[nH]c3ccccc3c12 | -3% | . | . | . | -14%
SMILES | VP16 counter | Integrin act MD | Giardia killer | ERG-DNA inh | RORg inh
CCOC(=O)C1=C(c2ccccc2)NC(=S)NC1c1cccc([N+](=O)[O-])c1 (centres undefined) | ? | -7% | 3 | -13% | ?
COc1ccc(CN(C)Cc2nc(Cc3cccc(F)c3)no2)c2cccnc12 | 7.1µM* | -52% | -25 | 0% | ?
Clc1ccc(N=c2ssnc2Cl)nc1 | -7% | 14% | 21 | ? | 10µM*
Cc1cc(N2CCOCC2)nc2ccc(NC(=S)NC(C)C)cc12 | ? | 14% | 23 | -5% | 10µM*
CCOCCCNc1nc(=S)[nH]c2cc(OC)c(OC)cc12 | -13% | -36% | 27 | 14% | ?
CCOc1ccc(-c2n[nH]c(C)c2-c2ccccc2OC)c(O)c1 | ? | -42% | -13 | 3% | 2µM*
Cn1cnc2c(NCc3ccccc3)nc(Cl)nc21 | . | . | 7 | . | .
O=C(NC1CCCC1)O[C@@H]1C(=O)c2cc(Br)ccc2O[C@H]1c1ccc2c(c1)OCO2 | 2% | . | . | . | 10%
COc1ccc2c3c1OC1C[C@@H](O)C=C[C@@]31CCN(C)C2 (some centres undefined) | 4% | . | . | . | 1%
COc1cc2[nH]c(=S)nc(NCc3cccc(Cl)c3)c2cc1OC | 7.9µM* | 4% | -3 | 10% | 3.2µM*
CCOC(=O)CC(=O)CSc1nc2sc(C)cc2c(=O)n1Cc1ccco1 | 22µM* | -27% | 0 | 1% | ?
Cc1cccc(-n2c(C)cc(/C=N\NC(=O)c3ccco3)c2C)c1 | ? | 20% | -20 | -10% | ?
COc1cccc(C(=O)NC(c2ccc(Cl)cc2)c2cc(Cl)c3cccnc3c2O)c1 (centres undefined) | . | . | . | 8% | .
COc1cc(OC)cc(-c2nc3ccccc3c(=O)n2OC(=O)c2ccccc2C)c1 | ? | -26% | 6 | 2% | 13µM*
O=C(/C=C/c1ccccc1)c1ccc2c(c1)OCCCCO2 | ? | -65% | -15 | -11% | ?
COc1ccc2[nH]cc(CCNC(=O)c3ccc4ccccc4n3)c2c1 | -2% | 12% | -5 | 10% | ?
COc1ccc2nc(-c3ccc(N(C)C)cc3)sc2c1 | 5µM* | . | . | . | 0.63µM*
O=C1C=C(c2cccs2)C[C@H](c2ccccc2)[C@H]1n1nnc([N+](=O)[O-])n1 | -21% | -53% | -21 | 0% | ?
Cc1cc(NC(=O)c2c(F)cccc2F)n(-c2nc3ccccc3[nH]2)n1 | 6.3µM* | -35% | -3 | -8% | 3.5µM*
CCN(CC)C(=O)Cn1cc(C(=O)C(=O)N2CCN(C)CC2)c2ccccc21 | -11% | -6% | 2 | 8% | -6%
COc1cccc(S(=O)(=O)Nc2ccc(C(=O)Nc3ccncc3)cc2)c1 | 1% | 23% | -2 | 1% | 12%
Cc1cc(NCCCCO)n2c(nc3ccccc32)c1C#N | -6% | 20% | 13 | 5% | -9%
CCN(CC)S(=O)(=O)c1ccc(C)c(NC(=S)N2CCN(C/C=C/c3ccccc3)CC2)c1 | ? | -40% | 17 | -10% | 13µM*
COc1ccc(-c2nnc(SCC(=O)Nc3ncc(C(F)(F)F)cc3Cl)n2CC(C)C)cc1 | -16% | 17% | 0 | 1% | -42%
CCN(Cc1cc(=O)n2ccsc2n1)Cc1nc2ccccc2c(=O)[nH]1 | 10µM* | 17% | 3 | 5% | 2.2µM*
SMILES | VP16 counter | Integrin act MD | Giardia killer | ERG-DNA inh | RORg inh
O=C(Nc1ccncc1)c1ccccc1F | 0% | 2% | ? | 6% | 2%
COc1ccc(Nc2nc3ccccc3s2)cc1 | 2% | -19% | -16 | 14% | ?
COc1ccc(C2C=C(C34CC5CC(CC(C5)C3)C4)NC(=S)N2)cc1 (centres undefined) | 1.6µM* | -5% | ? | -4% | 0.79µM*
CCOC(=O)c1oc2cccc(OCC(O)CNC(C)C)c2c1C (centres undefined) | 16µM* | 6%[7.66 µM] | 0 | 2% | -38%
COc1ccc(NC(=S)Nc2ccccc2C(F)(F)F)cc1 | ? | -1% | -8 | -15% | 11µM*
O=C(NC(=S)Nc1ccc(N2CCCCC2)cc1)c1ccc2c(c1)OCCO2 | 5µM* | 4% | -22 | -4% | 3.5µM*
